Results published in PubChem BioAssay (EPA / NIEHS).
Several values for one entry are separate records, joined by “and”; a condition that tells them apart may be missing. Equal values may be shown once. Where a structure was tested more than once in an assay, its records may differ in their call. Activity calls are given as the source filed them. The calls were made as follows: active = hit-call score of the fitted dose curve at least 0.9, where 1 is the maximum; inactive = score below 0.9.

read-out: CD40, CD40 (gene 958); test: BSK_LPS_CD40: BioMAP Diversity Plus: LPS Assay for CD40 Biomarker Activity (AID 2283076); conditions: primary human HUVEC with PBMC; actives raise or lower the signal
Protocol: BSK_LPS is a cell-based, multiplexed-readout assay that uses umbilical vein endothelium and peripheral blood mononuclear cells, a human vascular primary cell co-culture, with measurements taken at 24 hours after chemical dosing in a 96-well plate.BSK_LPS_CD40 is an assay component measured in the BSK_LPS assay. It measures CD40 antibody related to regulation of gene expression using ELISA technology.Data from the assay component BSK_LPS_CD40 was analyzed into 1 assay endpoint. This assay endpoint, BSK_LPS_CD40, was analyzed with bidirectional fitting relative to DMSO as the negative control and baseline of activity. Using a type of binding reporter, gain or loss-of-signal activity can be used to understand changes in the signaling as they relate to the gene CD40. Furthermore, this assay endpoint can be referred to as a primary readout, because this assay has produced multiple assay endpoints where this one serves a signaling function. To generalize the intended target to other relatable targets, this assay endpoint is annotated to the cytokine intended target family, where the subfamily is inflammatory factor.
The levels of cell surface (or secreted, indicated by the prefix "s") biomarker endpoints were measured by ELISA. Overt cytotoxicity to cells in confluent adherent cultures (all systems other than the BT system) was assessed by measuring total protein levels using sulforhodamine B (SRB) staining in parallel cultures at the time of biomarker measurements, indicated as SRB endpoints. For proliferation assays for adherent cell types, individual cell types are cultured at sub-confluence and relative cell numbers quantified by SRB staining at time points optimized for each system (48 h: 3C and CASM3C systems; 72 h: BT and HDF3CGF systems; 96 h: SAg system). SRB was performed by staining cells with 0.1% SRB after fixation with 10% TCA and reading wells at 560 nm.Viability and proliferation of PBMC (T cells) was quantified by Alamar Blue reduction for the SAg and BT systems. For PBMC viability (referred to as PBMC Cytotoxicity within the assay endpoint names), cells were plated (75,000/well in a 96-well plate) and then chemical samples added for 1 h before addition of activators, SEB and TSST-1 (20 ng/mL final concentration each). Cells were incubated for 90 h. Then, Alamar Blue (20 uL/well) (Invitrogen, Cat DAL1100) was added for 6 h, and the plates were read with a fluorescence microplate reader at 546/580 nm (excitation/emission). For PBMC proliferation, cells were plated and activated as above but incubated for only 16 h prior to addition of Alamar Blue. Plates were read after 6 h.

| Compound | outcome | AC50 |
| --- | --- | --- |
| CC(O)CN(CCN(CC(C)O)CC(C)O)CC(C)O (stereo not given) | inactive | – |
| CC(=O)OCCC(C)C | inactive | – |
| CCCCCCc1ccc(O)cc1O | – | 27.6 µM (active) |
| CC1=CC(=O)CC(C)(C)C1 | inactive | – |
| CNS(=O)(=O)c1cc(C(=O)N2CCC(CCN3C4CCC3CC(n3c(C)nc5ccccc53)C4)(c3cccc(F)c3)CC2)c(Cl)cc1F (stereo not given) | – | 20 µM (active) |
| C[C@](N)(Cc1ccc(O)c(O)c1)C(=O)O | inactive | – |
| CC1(C)C(=O)N(Br)C(=O)N1Br | inactive | – |
| CNCc1ccc(NC(=O)c2c[nH]c3c2C(=O)CCC3)cc1 | inactive | – |
| CCC(C)(C)C(=O)O[C@H]1C[C@@H](C)C=C2C=C[C@H](C)[C@H](CC[C@@H]3C[C@@H](O)CC(=O)O3)[C@H]21 | – | 6.52 µM (active) |
| C1N2CN3CN1CN(C2)C3 | inactive | – |
| Nc1ccc(Nc2ccccc2)cc1 | – | 3.97 µM (active) |
| COC(=O)c1ccccc1O | inactive | – |
| CCOC(=O)CC(CC(=O)OCC)(OC(C)=O)C(=O)OCC | inactive | – |
| O=C(OC[C@H]1O[C@@H](OC(=O)c2cc(O)c(O)c(OC(=O)c3cc(O)c(O)c(O)c3)c2)[C@H](OC(=O)c2cc(O)c(O)c(OC(=O)c3cc(O)c(O)c(O)c3)c2)[C@@H](OC(=O)c2cc(O)c(O)c(OC(=O)c3cc(O)c(O)c(O)c3)c2)[C@@H]1OC(=O)c1cc(O)c(O)c(OC(=O)c2cc(O)c(O)c(O)c2)c1)c1cc(O)c(O)c(OC(=O)c2cc(O)c(O)c(O)c2)c1 | inactive | – |
| Cn1cnc([N+](=O)[O-])c1Sc1ncnc2nc[nH]c12 | inactive | 26.9 µM (active) and 4.17 µM (active) |
| O=C(O)CCN(C1(C(=O)NO)CCCC1)S(=O)(=O)c1ccc(Oc2ccc(F)cc2)cc1 | inactive | – |
| COC(=O)c1c(Cl)c(Cl)c(C(=O)OC)c(Cl)c1Cl | – | 11.4 µM (active) |
| CC[C@H]1CC[C@H](NCc2cc3c(cc2OC)[C@H]2C[C@H]2C(=O)N3C)[C@H](c2ccccc2)N1 | inactive | – |
| C=CCCCCCCCCC(=O)O | inactive | – |
| O=P(OC(CCl)CCl)(OC(CCl)CCl)OC(CCl)CCl | inactive | – |

| Compound | outcome | AC50 |
| --- | --- | --- |
| O=C(CCCCCCCCc1cccnc1)N1CCC(C=C(c2ccccc2)c2ccccc2)CC1 | – | 8.31 µM (active) |
| CCCC(=O)OCC | inactive | – |
| C1=CCCC=CCCC=CCC1 | inactive | – |
| CC(C)CCO | inactive | – |
| O=C(O)CC(O)C(=O)O (stereo not given) | inactive | – |
| O=C(NS(=O)(=O)/C=C/c1ccccc1)c1ccc(F)cc1Cl | inactive | – |
| Cc1ccc(O)cc1 | inactive | – |
| CC/C(=C\C(=N/O)C(N)=O)C(C)[N+](=O)[O-] (stereo not given) | inactive | – |
| CC(=O)OC[C@H]1O[C@@](COC(C)=O)(O[C@H]2O[C@H](COC(C)=O)[C@@H](OC(C)=O)[C@H](OC(C)=O)[C@H]2OC(C)=O)[C@@H](OC(C)=O)[C@@H]1OC(C)=O | inactive | – |
| Cc1ccc(N)cc1O | inactive | – |
| C=CC(=C)CCC=C(C)C | inactive | – |
| CCCCCCCCCCCCCCCO | – | 33.6 µM (active) |
| CCOC(=O)c1ccc(C2CCC(NC[C@H](O)COc3ccc(O)c(NS(C)(=O)=O)c3)CC2)cc1 (stereo not given in full) | inactive | – |
| O=C(O)c1cccc(Oc2ccccc2)c1 | inactive | – |
| O=c1[nH]c2ccc(S(=O)CCN3CCC(Cc4ccc(F)cc4)CC3)cc2o1 (stereo not given) | inactive | – |
| CCN(C(=O)c1cc(C)cc(OC[C@H](C)Nc2ccncc2)c1)C(C)C | inactive | – |
| NC(=O)NO | inactive | – |
| COCCOCCOCCOC | inactive | – |
| CCCCC(CC)COC(=O)CCCCCCCCC(=O)OCC(CC)CCCC (stereo not given) | inactive | – |
